Measured values as given in PubChem BioAssay.
Activity calls are given as the source filed them. Unless noted, the rule behind the calls is not given here.

Columns and labels:
[1] = system: XIP peptide (Xip251-270) binding; assay: XIP fragment 251-270 binding compounds – biochemical, small-molecule microarray, fluorescence 635/667 nm, 0.1 µg/mL protein, primary screen (AID 1182); settings: fluorescent protein binding, 635 nm, higher = more signal, called active from +8 up or from −8 down
XIP peptide (Xip251-270) = assay: compounds binding XIP fragment 251-270 – biochemical, small-molecule microarray, fluorescence 635/667 nm, 0.5 µg/mL protein, primary screen (AID 1183); settings: fluorescence 635 nm, higher = more signal
[2] = blood-stage malaria parasite viability loss – strain 3D7, DAPI fluorescence, 100 nL, primary screen (AID 1184);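 note: parasites grown inside human red blood cells in medium with human serum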; settings: P. falciparum 3D7 growth, 3 d, higher = more signal
[3] = target: Homeobox protein Hox-A13 (Mus musculus) (UniProt Q62424); assay: disruptors of Hoxa13 oligonucleotide interaction – biochemical, fluorescence polarization, labeled oligonucleotide, primary screen (AID 1185); settings: Hoxa13:DNA binding, 15 min, higher = more signal, called active from +8 up or from −8 down
[4] = blockers of DNA damage checkpoint Chk1 activation – imaging, HeLa, hydroxyurea, phospho-Chk1 antibody, percent positive cells, primary screen (AID 1186); settings: hydroxyurea-induced phospho-Chk1 immunofluorescence imaging, higher = more signal
[5] = blockers of DNA damage checkpoint Chk1 activation – imaging, HeLa, hydroxyurea, phospho-Chk1 nuclear intensity, primary screen (AID 1187); settings: hydroxyurea-induced phospho-Chk1 immunofluorescence imaging, higher = more signal

Homeobox protein Hox-A13 (Mus musculus), sequence (Q62424 whole entry, looked up): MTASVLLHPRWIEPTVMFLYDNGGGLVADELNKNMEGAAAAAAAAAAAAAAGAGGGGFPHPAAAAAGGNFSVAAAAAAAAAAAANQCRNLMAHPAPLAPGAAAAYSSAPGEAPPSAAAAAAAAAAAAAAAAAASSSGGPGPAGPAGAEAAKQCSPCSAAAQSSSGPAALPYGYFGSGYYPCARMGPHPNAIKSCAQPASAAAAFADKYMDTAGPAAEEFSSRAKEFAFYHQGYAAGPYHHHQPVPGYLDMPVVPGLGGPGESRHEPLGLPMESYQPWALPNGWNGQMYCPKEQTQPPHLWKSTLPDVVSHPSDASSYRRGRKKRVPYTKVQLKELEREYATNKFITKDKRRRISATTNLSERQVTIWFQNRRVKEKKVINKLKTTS

Row | SMILES | composite z-score [1] | composite z-score (XIP peptide (Xip251-270)) | z-score [2] | z-score [3] | z-score [4] | z-score [5]
1 | CCOC(=O)C[C@H]1[C@H](OC(=O)Cc2ccc3c(c2)OCO3)[C@@H](NC(=O)c2ccc(-c3ccccc3)cc2)c2cc(OCCCO)ccc2N1C(=O)c1ccccc1 | -0.238 (inactive) | 0.729 | -1.77 | -1.88 (inactive) | -0.467 (inactive) | -0.214 (inactive)
2 | C=CCOC(=O)[C@H]1[C@@H]2C(=O)O[C@@H](c3ccccc3)[C@@H](c3ccccc3)N2[C@@H](c2ccc(OCCOC(=O)[C@@H]3C[C@@H]4C(=O)NCC(=O)N4[C@@H]3c3ccc(O)cc3)cc2)[C@]12C(=O)Nc1ccccc12 | 0.941 (inactive) | 0.854 | -1.86 | 0.503 (inactive) | -0.341 (inactive) | 0.559 (inactive)
3 | [N-]=[N+]=NCc1ccccc1[C@@H]1OC(c2ccc(OCCCO)cc2)=N[C@]1(Cc1ccccc1)C(=O)N1CCCCC1 | 0.34 (inactive) | 0.654 | -2.23 | -3.35 (inactive) | -0.837 (inactive) | -0.726 (inactive)
4 | COC(=O)c1ccc(C23CC2(C(NP(=O)(c2ccccc2)c2ccccc2)c2ccccc2)C3)cc1 (configuration not stated) | 0.946 (inactive) | 0.474 | -1.35 | -3.76 (inactive) | -1.54 (inactive) | -1.34 (inactive)
5 | CCCCCCCCCCC(O)C1C=CC2C(=O)N(Cc3ccccc3)C(=O)C2N1n1cnnc1 (configuration not stated) | 0.109 (inactive) | 0.609 | -1.08 | -2.2 (inactive) | 0.577 (inactive) | -0.034 (inactive)
6 | COc1ccc([Si](C)(C)[C@@H]2[C@@H](CC(=O)N(CCO)Cc3ccccc3)O[C@]3(C(=O)N(C)c4ccccc43)[C@H]2C)cc1 | 1.74 (inactive) | 0.626 | -1.55 | -6.65 (inactive) | -0.36 (inactive) | -1.47 (inactive)
7 | C=CC[C@@]1(C(=O)N2CCOCC2)N=C(c2ccc(OCCCO)cc2)O[C@@H]1c1ccccc1N=[N+]=[N-] | 1.18 (inactive) | 0.598 | -1.75 | -3.44 (inactive) | -0.217 (inactive) | -0.141 (inactive)
8 | O=C1O[C@@H](c2ccccc2)[C@@H](c2ccccc2)N2[C@@H](c3ccccc3OCCO)[C@]3(C(=O)Nc4ccc(C#CC5(O)CCCCCC5)cc43)[C@@H](C(=O)Nc3nc4ccccc4s3)[C@H]12 | 0.0985 (inactive) | 0.626 | -2.16 | 2.1 (inactive) | 0.329 (inactive) | 0.288 (inactive)
9 | CS(=O)(=O)CCOC(=O)C1=CC(CCCO)=CC(c2cccs2)N(Cc2cc3c(cc2Br)OCO3)C=C1C(=O)OCCS(C)(=O)=O (configuration not stated) | 0.555 (inactive) | 0.634 | -3.01 | -2.91 (inactive) | -0.169 (inactive) | 0.132 (inactive)
10 | O=C1C[C@]2(c3ccc([N+](=O)[O-])cc3)C(=O)N(CC(F)(F)F)c3cc(CO)ccc3[C@H]2N1CC12CC3CC(CC(C3)C1)C2 | 0.2 (inactive) | 0.822 | 0.0278 | 0.2 (inactive) | -0.151 (inactive) | -0.382 (inactive)
11 | CCOC(=O)C[C@H]1[C@H](OC(=O)c2ccc(C(=O)c3ccccc3)cc2)[C@@H](NC(=O)C2CCCCC2)c2cc(OCCCO)ccc2N1C(=O)c1ccccc1 | -0.373 (inactive) | 0.186 | 0.863 | -2.97 (inactive) | 0.454 (inactive) | 0.0465 (inactive)
12 | O=C1C2C=CC(C(O)c3ccc(B(O)O)cc3)N(Nc3ccccc3)C2C(=O)N1c1ccccc1 (configuration not stated) | 0.158 (inactive) | -0.197 | -0.545 | -3.99 (inactive) | -0.149 (inactive) | -0.329 (inactive)
13 | Cc1ccc(S[C@]2(C(=O)NCc3ccccc3)CC(=O)N(Cc3ccccc3)[C@@H]2c2ccc(CO)cc2)cc1 | 0.824 (inactive) | 0.849 | 0.101 | -2.39 (inactive) | -0.0397 (inactive) | 0.377 (inactive)
14 | COc1ccc([Si](C)(C)[C@@H]2[C@@H](CCn3cc([C@H](O)c4ccccc4)nn3)O[C@]3(C(=O)N(Cc4cccc(N5CCOC5=O)c4)c4ccccc43)[C@H]2C)cc1 | 0.672 (inactive) | 0.168 | -2.33 | -2.64 (inactive) | -0.862 (inactive) | 0.0282 (inactive)
15 | CC(C)c1ccc(NN2C(C(O)c3c(F)cccc3Cl)C=CC3C(=O)N(c4ccccc4)C(=O)C32)cc1 (configuration not stated) | 0.38 (inactive) | 0.748 | -0.668 | -1.64 (inactive) | 0.561 (inactive) | 0.539 (inactive)
16 | CN(C)CCCCNC(=O)[C@H]1C[C@H]2C(=O)N[C@@H](Cc3ccccc3)C(=O)N2[C@H]1c1ccc(O)cc1 | 0.508 (inactive) | 0.0009 | -1.16 | -0.0255 (inactive) | -0.0685 (inactive) | -0.195 (inactive)
17 | COCCOC(=O)N1C(=O)[C@@]2(c3cc(C#CCCO)ccc31)[C@H](C(=O)NC[C@H](O)c1ccccc1)[C@H]1C(=O)O[C@H](c3ccccc3)[C@H](c3ccccc3)N1[C@@H]2c1ccc(O)cc1 | -0.246 (inactive) | 0.692 | 0.363 | -3.53 (inactive) | -0.392 (inactive) | -0.542 (inactive)
